Results filed as inconclusive are left out. Active and inactive are the calls of the source. Unless noted, calls come from the whole dose curve; as a rule, active = well fitted curve in the direction sought with a large enough effect; inconclusive = small, poorly fitted or top-dose-only effect, or another doubt; inactive = no such curve, though single readings can be large; an effect the other way counts as inactive or inconclusive.
Key:
[1] = biological target: Glutaminase kidney isoform, mitochondrial (Homo sapiens) (UniProt O94925); test: qHTS for Inhibitors of Glutaminase (GLS): LOPAC Validation (AID 624146); note: potency is the fitted concentration of half-maximal effect; nearly all actives have a fitted effect of over 60% in size
In short: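 Coupled fluorescence readout: glutamate oxidase/HRP/Amplex Red detect glutamate formed by hKGA from L-glutamine (1 mM solution added). Buffer 45 mM KH2PO4 pH 8.2, 0.02% Tween-20; reads at t0 and 30 min RT.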

[2] = qHTS of Nrf2 Activators: LOPAC Validation (AID 624149)
In short: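 Luminescence read-out of ARE-luciferase activation: AREc32_Fluc cells treated with compounds for 24 hr at 37 deg C, then lysed with Steady-Glo for 30 min at room temperature before reading.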

[3] = biological target: Arylsulfatase A (Homo sapiens) (UniProt P15289); test: qHTS screen for enhancers of Arylsulfatase A (ASA1): LOPAC Validation Assay (AID 720538)
In short: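 First, ASA-I179S fibroblasts from an MLD patient adhered for 6 hrs. Next, compounds were added for 48h. Then pNCS substrate (0.5mM final) with lysis buffer reacted 14h at room temperature before NaOH stop and fluorescence measurement.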

[4] = qHTS for compounds that reverse cellular toxicity of Amyloid beta (A-beta) peptide in yeast: LOPAC Validation Assay (AID 720559)
In short: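 Activity is expressed relative to DMSO and an equimolar ferric chloride/clioquinol mix. Compounds were pinned into medium with A-beta-expressing yeast, grown 48 hr at 30 C, then read by absorbance at 600 nm.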

[5] = qHTS for Activators of Parkin Expression: LOPAC Validation Assay (NLuc Reporter) (AID 720572)
In short: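 Neuronal line stably carrying a FLuc/NLuc coincidence reporter under the Parkin promoter, seeded 24 h, then dosed in 7-point series for 24 h at 37 C. NLuc luminescence read after FLuc; normalized to DMSO and positive control (100%).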

[6] = qHTS for Activators of Parkin Expression: LOPAC Validation Assay (FLuc Reporter) (AID 720573)
In short: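 A neuronal cell line harbouring FLuc and NLuc reporters behind the Parkin promoter was exposed to compounds for 24 h. Firefly luciferase signal, measured after 10 min with detection reagent, was scaled to DMSO and positive-control wells.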

[7] = biological target: T1, Hexokinase-4 (Homo sapiens) + Glucokinase regulatory protein (Homo sapiens) (UniProt P35557+Q14397); test: qHTS assay for inhibitors of recombinant human GCK-GKRP interaction: Diaphorase-coupled assay (AID 743205)
In short: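 Inhibitors of the GCK–GKRP complex relieve GKRP suppression of GCK, detected through a G6PDH–diaphorase cascade reducing resazurin. Human GST-GCK and FLAG-GKRP are used at 10 nM with 5 mM glucose and 0.4 mM ATP.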

[8] = biological target: T1, Hexokinase-4 (Homo sapiens) + Glucokinase regulatory protein (Homo sapiens); test: qHTS assay for inhibitors of recombinant human GCK-GKRP interaction: ADP-Glo assay (AID 743206)
In short: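 GST-GCK and FLAG-GKRP (15 nM each in the dispensed mix, with 2 uM S6P) react with 0.4 mM ATP and 5 mM glucose (final) in Hepes pH 7.6 for 60 min at room temperature. ADP is measured by ADP-Glo luminescence.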

[9] = biological target: T1, Hexokinase-4 (Homo sapiens) + Glucokinase regulatory protein (Homo sapiens); test: qHTS assay for inhibitors of recombinant human GCK-GKRP interaction: HTRF assay (AID 743207)
In short: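 Steps: dispense GCK–GKRP complex (5 nM each, GST- and FLAG-tagged) with 2 uM S6P; pin in compounds; add XL665/Eu-cryptate-labelled antibodies; incubate 60 min at room temperature; read time-resolved FRET at 665 and 615 nm.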

[10] = Natriuretic polypeptide receptor (hNpr1) antagonism - Pilot counterscreen GloSensor control cell line (AID 1347045; calls by dose curve)
In short: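 Luminescence was read before and 20 min after adding 50 uM SNP, which stimulates soluble guanylyl cyclase. The HEK293 cells expressing the GloSensor cGMP sensor had been preloaded with 2% reagent for 2 h and treated with compound.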

[11] = biological target: Atrial natriuretic peptide receptor 1 (Homo sapiens) (UniProt P16066); test: Natriuretic polypeptide receptor (hNpr1) antagonism - Pilot screen (AID 1347049; calls by dose curve;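 note: agonist-evoked cGMP luminescence read 20 min after hNppA addition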)
In short: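 HEK293 cells co-expressing hNpr1 and the GloSensor pGS-40F cGMP luciferase sensor were preloaded with 2% GloSensor reagent for 2 h. Compounds were added for 30 min at room temperature, then cells were stimulated with 0.1 nM hNppA for 20 min before luminescence readout.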

[12] = biological target: Atrial natriuretic peptide receptor 2 (Homo sapiens) (UniProt P20594); test: Natriuretic polypeptide receptor (hNpr2) antagonism - Pilot subtype selectivity assay (AID 1347050; calls by dose curve)
In short: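 cGMP-sensor HEK293/hNpr2 cells; 2% GloSensor reagent 2 h RT; compounds 30 min; baseline luminescence read; 1 nM hNppC agonist 20 min RT; final luminescence read by CCD camera. Antagonism = reduced post-agonist signal.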

[13] = biological target: T2, Tyrosine-protein phosphatase non-receptor type substrate 1 (Homo sapiens) + Leukocyte surface antigen CD47 (Homo sapiens) (UniProt P78324+Q08722); test: CD47-SIRPalpha protein protein interaction - LANCE assay qHTS validation (AID 1347057; active = well fitted curve in the direction sought with a large enough effect in the signal ratio, with a control signal flat, not every such curve was filed as active; the % refers to the signal ratio)
In short: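 First, His-tagged CD47 and Eu-labelled anti-His antibody met the compound for 30 min; next, site-specifically biotinylated SIRPalpha was added for 30 min; finally streptavidin-APC was added before reading the TR-FRET ratio.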

[14] = biological target: T2, Tyrosine-protein phosphatase non-receptor type substrate 1 (Homo sapiens) + Leukocyte surface antigen CD47 (Homo sapiens); test: CD47-SIRPalpha protein protein interaction - HTRF assay qHTS validation (AID 1347058; active = well fitted curve in the direction sought with a large enough effect in the signal ratio, not every such curve was filed as active; the % refers to the signal ratio)
In short: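 TR-FRET read (Ch1/Ch2 ratio) of soluble extracellular CD47 and Avi-biotinylated SIRPalpha domains in PBS pH 7.4 with 0.05% IGEPAL; 7-point compound titration. Sequential 30 min room-temperature steps; non-biotinylated SIRPalpha as control inhibitor.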

[15] = biological target: T2, Tyrosine-protein phosphatase non-receptor type substrate 1 (Homo sapiens) + Leukocyte surface antigen CD47 (Homo sapiens); test: CD47-SIRPalpha protein protein interaction - Alpha assay qHTS validation (AID 1347059);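 note: bead proximity luminescence from CD47 binding SIRPalpha after compound preincubation with SIRPalpha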
In short: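 Soluble extracellular domains: Avi-tag biotinylated SIRPalpha (25 nM) preincubated 30 min RT with compound, then 6His-CD47 (12.5 nM) 30 min; Ni-NTA acceptor and streptavidin donor beads (10 ug/mL) 30 min, AlphaScreen read. PBS pH 7.4, 0.05% IGEPAL.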

[16] = biological target: Parathyroid hormone/parathyroid hormone-related peptide receptor (Homo sapiens) (UniProt Q03431); test: qHTS for PTHR1 Agonists: Optimization Screen against the NCGC LOPAC library (AID 1347079);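 note: GloSensor cAMP luminescence in HEK-293 GP2 cells expressing human PTHR1 with IBMX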
In short: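 Agonist readout: GloSensor cAMP luminescence, read after 15 min at room temperature. HEK-293-derived GP2 line carries PTHR1; compounds tested as a titration for 1 hr at 37C in presence of IBMX. M-PTH (1-15) served as control.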

[17] = biological target: N-terminal Xaa-Pro-Lys N-methyltransferase 1 (Homo sapiens) (UniProt Q9BV86); test: qHTS Assay for Inhibitors of N-terminal methyltransferase 1 (NTMT1): LOPAC validation of the NTMT1 SAHH-coupled ThioGlo3 Assay (AID 1347143); note: potency is the fitted concentration of half-maximal effect; nearly all actives have a fitted effect of over 70% in size
In short: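 Fluorescence read-out (excitation 340nm, emission 450nm) of SAH-derived thiol, measured via SAHH coupling and ThioGlo3, taken immediately and after a 30 min room-temperature reaction, then normalized to the background read. Enzyme: NTMT1 at 125nM; cofactor SAM 100uM in the added reagent.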

[18] = qHTS to identify inhibitors of the type 1 interferon - major histocompatibility complex class I in skeletal muscle: primary screen against the NCATS LOPAC collection (AID 1347405);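 note: lytic HiBiT luminescence reporting HLA-B protein level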
In short: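 Luminescence from HiBiT fused to endogenous HLA-B in CRISPR-engineered human myoblasts served as the read-out. Cells received 4.0 ng/ml IFN-beta plus compound (seven concentrations, 1:4.3 steps, highest 46 uM final) for 24 hrs before lytic detection.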

[19] = qHTS for inhibitors of adenylyl cyclases using a fission yeast platform: a pilot screen against the NCATS LOPAC library (AID 1347410)
In short: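 Growth medium went into the plates first, then compounds were pinned (final up to 57 µM), then CHP2027 yeast were added. Plates were incubated overnight (18 h) at 30C in the dark, and GFP was measured by laser scanning cytometry.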

[20] = biological target: Single-stranded DNA cytosine deaminase (Homo sapiens) (UniProt Q9GZX7); test: Validation qHTS assay for inhibitors of Activation Induced Cytidine Deaminase (AID): AID signal (AID 1347429)
In short: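 Fluorescence at 540 nm excitation and 590 nm emission reports ssDNA cytosine deamination by AID, with UDG in the same well. Compound-treated reactions ran 4 hr at room temperature with DJC20/DJC23 substrate, followed by 30 min NaOH treatment.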

[21] = biological target: Calcium and integrin-binding protein 1 (Homo sapiens) (UniProt Q99828); test: Validation qHTS for Identification of Calcium Integrin Binding protein 1 (CIB1) Competitor (AID 1508618)
In short: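 Fluorescence polarization with 1 uM CIB1-GST and 100 nM FITC-alphaIIb peptide in HEPES pH 7.4, NaCl, 5 mM CaCl2, Tween20. Compounds at up to 114 uM final, preincubated with protein 15 min; read after 15 min more at RT.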

[22] = Primary qHTS for small molecule stabilizers of the endoplasmic reticulum resident proteome: Secreted ER Calcium Modulated Protein (SERCaMP) assay (AID 1508630)
In short: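 GLuc-SERCaMP-expressing SH-SY5Y cells, pretreated 16 h with compound, are challenged with thapsigargin to empty ER calcium stores; after 4 h, coelenterazine is added directly to the medium and luminescence is imaged.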

[23] = biological target: Papain (Carica papaya) (UniProt P00784); test: Primary qHTS assay for inhibitors of the protease papain (AID 1645873);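 note: papain turnover of Z-FR-AMC read as the AMC fluorescence gain over 10 min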
[24] = biological target: Catechol O-methyltransferase (Homo sapiens) (UniProt P21964); test: Confirmatory Screen for Target Class Profiling of Small Molecule Inhibitors of Methyltransferases (AID 1745852); details: MTase-Glo luminescence, SAH detection, recombinant enzyme; measured here: COMT max response; stronger effect = lower value
[25] = biological target: Guanidinoacetate N-methyltransferase (Homo sapiens) (UniProt Q14353); test: as above; details: activity change, negative = inhibition: at 57.3 µM (top of the series) unless noted
[26] = biological target: Nicotinamide N-methyltransferase (Homo sapiens) (UniProt P40261); test: as above; details: MTase-Glo luminescence, SAH detection, recombinant enzyme; measured here: NNMT max response; stronger effect = lower value
[27] = biological target: Phenylethanolamine N-methyltransferase (Homo sapiens) (UniProt P11086); test: as above; details: MTase-Glo luminescence, SAH detection, recombinant enzyme; measured here: PNMT max response; stronger effect = lower value
[28] = biological target: Metallo-beta-lactamase type 2 (Klebsiella pneumoniae) (UniProt C7C422); test: qHTS to identify inhibitors of the New Delhi Metallo-beta-lactamase (NDM): assay validation screen against the NCATS LOPAC Collection (AID 1794843);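 note: nitrocefin turnover by NDM-1 measured as 485 nm absorbance at plateau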
In short: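 NDM-1 at 2 nM final in 50 mM HEPES pH 7.0, 1 uM ZnSO4, 0.01% Tween20, preincubated with LOPAC compounds pinned in DMSO; 50 uM nitrocefin (stock) added. Hydrolysis read as absorbance at 485 nm in the plateau phase.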

[29] = biological target: Glutathione peroxidase 1 (Homo sapiens) (UniProt P07203); test: Primary qHTS Assay for Inhibitors of Recombinant Selenoprotein Glutathione Peroxidase 1 (GPX1) (AID 1845191); note: nearly all actives have a fitted effect of over 65% in size
In short: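 Recombinant GPX1 (10 nM final) was preincubated with compound for 30 min at room temperature, then reacted with 1 mM GSH, 0.5 mM CHP, 0.5 mM NADPH and 100 nM glutathione reductase; NADPH fluorescence (340/450 nm) was read at 0 and 15 min.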

[30] = biological target: Phospholipid hydroperoxide glutathione peroxidase GPX4 (Homo sapiens) (UniProt P36969); test: Primary qHTS Assay for Inhibitors of Recombinant Selenoprotein Glutathione Peroxidase 4 (GPX4) (AID 1845192); details: outcome: dose series up to 50 µM unless noted; note: nearly all actives have a fitted effect of over 65% in size
In short: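 GR-coupled readout: 100 nM GR, 1 mM GSH, 0.5 mM NADPH; NADPH fluorescence (ex 340/em 450 nm) read at t=0 and after 15 min RT. GPX4 200 nM, preincubated 30 min with compound; substrate 0.5 mM CHP.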

T1 sequence (P35557 whole entry, looked up): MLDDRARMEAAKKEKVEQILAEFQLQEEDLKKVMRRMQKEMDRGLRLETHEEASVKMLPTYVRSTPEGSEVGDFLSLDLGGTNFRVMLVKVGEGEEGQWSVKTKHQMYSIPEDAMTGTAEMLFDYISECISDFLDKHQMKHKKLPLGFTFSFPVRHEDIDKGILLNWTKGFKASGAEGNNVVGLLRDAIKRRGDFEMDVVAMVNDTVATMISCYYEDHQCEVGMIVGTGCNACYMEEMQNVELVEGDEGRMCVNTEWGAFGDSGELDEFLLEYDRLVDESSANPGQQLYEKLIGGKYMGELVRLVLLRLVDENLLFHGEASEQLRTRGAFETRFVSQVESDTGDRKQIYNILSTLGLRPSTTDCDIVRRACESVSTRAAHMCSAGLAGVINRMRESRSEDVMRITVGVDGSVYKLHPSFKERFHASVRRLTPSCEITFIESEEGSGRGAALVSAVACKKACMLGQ
T1 sequence (Q14397 whole entry, looked up): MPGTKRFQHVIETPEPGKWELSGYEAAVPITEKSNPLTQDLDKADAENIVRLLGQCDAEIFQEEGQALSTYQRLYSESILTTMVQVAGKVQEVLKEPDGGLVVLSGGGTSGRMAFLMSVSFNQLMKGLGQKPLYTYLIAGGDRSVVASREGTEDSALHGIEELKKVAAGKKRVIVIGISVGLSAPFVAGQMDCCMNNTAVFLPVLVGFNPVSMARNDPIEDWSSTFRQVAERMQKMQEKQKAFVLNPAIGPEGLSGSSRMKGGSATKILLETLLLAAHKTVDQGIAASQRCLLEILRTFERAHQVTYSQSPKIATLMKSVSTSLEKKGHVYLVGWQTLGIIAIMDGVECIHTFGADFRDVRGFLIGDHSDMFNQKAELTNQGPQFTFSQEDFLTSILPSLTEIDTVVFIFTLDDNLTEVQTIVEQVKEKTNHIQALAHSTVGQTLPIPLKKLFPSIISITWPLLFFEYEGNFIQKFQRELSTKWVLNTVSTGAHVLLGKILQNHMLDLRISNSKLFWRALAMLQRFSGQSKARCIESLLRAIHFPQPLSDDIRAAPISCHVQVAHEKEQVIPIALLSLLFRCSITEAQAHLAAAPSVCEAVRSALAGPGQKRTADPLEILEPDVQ
T2 sequence (P78324 whole entry, looked up): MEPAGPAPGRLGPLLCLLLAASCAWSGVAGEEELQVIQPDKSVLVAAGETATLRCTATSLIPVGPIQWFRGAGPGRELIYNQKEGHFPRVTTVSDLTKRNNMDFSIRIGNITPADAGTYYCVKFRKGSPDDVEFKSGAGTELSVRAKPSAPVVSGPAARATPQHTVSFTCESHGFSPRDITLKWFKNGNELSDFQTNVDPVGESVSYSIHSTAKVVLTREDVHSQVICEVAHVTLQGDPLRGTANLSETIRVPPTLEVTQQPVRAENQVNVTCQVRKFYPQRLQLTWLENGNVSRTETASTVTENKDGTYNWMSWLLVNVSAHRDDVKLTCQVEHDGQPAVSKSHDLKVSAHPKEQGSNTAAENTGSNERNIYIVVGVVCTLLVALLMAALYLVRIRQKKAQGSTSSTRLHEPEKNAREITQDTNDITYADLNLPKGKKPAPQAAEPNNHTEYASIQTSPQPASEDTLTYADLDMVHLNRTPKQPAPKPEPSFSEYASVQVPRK
T2 sequence (Q08722 whole entry, looked up): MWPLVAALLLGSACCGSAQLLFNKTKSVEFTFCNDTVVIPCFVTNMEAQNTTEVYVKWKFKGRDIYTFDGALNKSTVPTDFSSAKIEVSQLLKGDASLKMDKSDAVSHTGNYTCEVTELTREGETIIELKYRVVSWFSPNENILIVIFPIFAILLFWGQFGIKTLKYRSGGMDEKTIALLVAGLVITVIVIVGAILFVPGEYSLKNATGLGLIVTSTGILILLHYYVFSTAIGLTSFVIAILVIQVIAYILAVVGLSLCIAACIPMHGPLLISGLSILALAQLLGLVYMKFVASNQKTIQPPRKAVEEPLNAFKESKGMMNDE
Chain of Atrial natriuretic peptide receptor 1 (Homo sapiens) (P16066 whole entry, looked up): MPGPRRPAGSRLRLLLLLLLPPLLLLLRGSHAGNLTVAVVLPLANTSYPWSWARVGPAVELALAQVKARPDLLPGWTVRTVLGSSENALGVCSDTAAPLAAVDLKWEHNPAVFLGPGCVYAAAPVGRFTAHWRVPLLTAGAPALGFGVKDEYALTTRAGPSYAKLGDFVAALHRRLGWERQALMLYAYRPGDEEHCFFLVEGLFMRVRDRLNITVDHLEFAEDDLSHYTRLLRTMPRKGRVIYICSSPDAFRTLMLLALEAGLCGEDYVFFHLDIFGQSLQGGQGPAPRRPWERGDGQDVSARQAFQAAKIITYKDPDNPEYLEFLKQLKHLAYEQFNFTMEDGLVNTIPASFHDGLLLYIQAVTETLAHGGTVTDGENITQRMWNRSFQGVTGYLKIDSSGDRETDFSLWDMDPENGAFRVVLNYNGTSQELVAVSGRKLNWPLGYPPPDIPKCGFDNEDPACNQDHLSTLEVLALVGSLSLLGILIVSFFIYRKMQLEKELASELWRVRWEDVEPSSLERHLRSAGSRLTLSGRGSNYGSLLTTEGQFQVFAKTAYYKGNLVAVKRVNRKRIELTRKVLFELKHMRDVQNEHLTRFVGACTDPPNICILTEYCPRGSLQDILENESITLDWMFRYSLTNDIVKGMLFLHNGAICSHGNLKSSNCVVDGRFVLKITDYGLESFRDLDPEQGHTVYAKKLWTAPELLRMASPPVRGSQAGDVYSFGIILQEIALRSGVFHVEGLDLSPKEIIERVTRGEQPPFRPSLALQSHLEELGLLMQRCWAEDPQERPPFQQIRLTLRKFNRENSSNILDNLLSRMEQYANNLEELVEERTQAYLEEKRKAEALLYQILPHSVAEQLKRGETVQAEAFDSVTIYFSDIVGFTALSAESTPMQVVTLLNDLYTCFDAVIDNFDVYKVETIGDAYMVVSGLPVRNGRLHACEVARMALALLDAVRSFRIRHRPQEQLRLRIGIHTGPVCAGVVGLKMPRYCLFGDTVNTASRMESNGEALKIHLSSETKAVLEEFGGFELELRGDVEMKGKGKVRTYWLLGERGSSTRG
Chain of Glutathione peroxidase 1 (Homo sapiens) (P07203 whole entry, looked up): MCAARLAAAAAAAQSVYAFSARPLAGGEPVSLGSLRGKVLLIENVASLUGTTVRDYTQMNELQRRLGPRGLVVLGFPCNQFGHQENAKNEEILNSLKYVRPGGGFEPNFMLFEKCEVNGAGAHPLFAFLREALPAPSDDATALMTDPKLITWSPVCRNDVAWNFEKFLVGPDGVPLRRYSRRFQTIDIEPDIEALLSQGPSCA
Chain of Arylsulfatase A (Homo sapiens) (P15289 whole entry, looked up): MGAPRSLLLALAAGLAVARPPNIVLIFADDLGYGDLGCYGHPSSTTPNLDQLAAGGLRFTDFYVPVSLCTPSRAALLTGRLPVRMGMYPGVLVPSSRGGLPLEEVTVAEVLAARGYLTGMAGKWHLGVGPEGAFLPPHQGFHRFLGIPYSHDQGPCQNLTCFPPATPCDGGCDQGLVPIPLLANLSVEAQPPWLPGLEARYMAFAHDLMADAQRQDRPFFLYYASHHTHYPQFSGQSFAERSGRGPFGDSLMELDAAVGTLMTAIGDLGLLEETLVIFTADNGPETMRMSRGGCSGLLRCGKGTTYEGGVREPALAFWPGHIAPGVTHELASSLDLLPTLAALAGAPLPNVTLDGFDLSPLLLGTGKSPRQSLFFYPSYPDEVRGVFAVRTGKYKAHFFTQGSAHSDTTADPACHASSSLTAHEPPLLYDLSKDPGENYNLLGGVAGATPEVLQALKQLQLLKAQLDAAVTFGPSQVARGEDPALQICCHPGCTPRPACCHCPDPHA
Chain of Phenylethanolamine N-methyltransferase (Homo sapiens) (P11086 whole entry, looked up): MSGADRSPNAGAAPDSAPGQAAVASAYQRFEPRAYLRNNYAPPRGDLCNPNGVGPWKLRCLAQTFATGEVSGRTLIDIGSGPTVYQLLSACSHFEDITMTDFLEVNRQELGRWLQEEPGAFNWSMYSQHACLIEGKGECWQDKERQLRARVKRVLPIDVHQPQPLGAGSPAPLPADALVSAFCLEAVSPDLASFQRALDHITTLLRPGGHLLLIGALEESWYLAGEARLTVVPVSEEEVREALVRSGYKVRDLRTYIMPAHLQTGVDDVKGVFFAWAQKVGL
Chain of Papain (Carica papaya) (P00784 whole entry, looked up): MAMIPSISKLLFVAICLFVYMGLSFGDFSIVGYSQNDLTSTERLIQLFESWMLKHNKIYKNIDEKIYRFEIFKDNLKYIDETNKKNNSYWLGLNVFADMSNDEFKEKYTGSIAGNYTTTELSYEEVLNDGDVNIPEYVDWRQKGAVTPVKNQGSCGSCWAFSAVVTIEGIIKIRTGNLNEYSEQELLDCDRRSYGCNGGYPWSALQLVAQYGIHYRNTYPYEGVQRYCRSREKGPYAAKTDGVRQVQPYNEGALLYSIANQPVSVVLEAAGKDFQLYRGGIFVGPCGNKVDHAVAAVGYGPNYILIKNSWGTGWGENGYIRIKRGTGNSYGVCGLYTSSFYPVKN
Chain of N-terminal Xaa-Pro-Lys N-methyltransferase 1 (Homo sapiens) (Q9BV86 whole entry, looked up): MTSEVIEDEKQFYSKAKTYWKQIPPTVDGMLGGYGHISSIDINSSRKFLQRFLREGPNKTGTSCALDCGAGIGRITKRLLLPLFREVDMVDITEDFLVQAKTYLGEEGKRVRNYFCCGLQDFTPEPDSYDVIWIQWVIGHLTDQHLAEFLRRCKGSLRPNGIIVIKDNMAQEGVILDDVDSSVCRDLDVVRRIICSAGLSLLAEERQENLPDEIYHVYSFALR
Chain of Metallo-beta-lactamase type 2 (Klebsiella pneumoniae) (C7C422 whole entry, looked up): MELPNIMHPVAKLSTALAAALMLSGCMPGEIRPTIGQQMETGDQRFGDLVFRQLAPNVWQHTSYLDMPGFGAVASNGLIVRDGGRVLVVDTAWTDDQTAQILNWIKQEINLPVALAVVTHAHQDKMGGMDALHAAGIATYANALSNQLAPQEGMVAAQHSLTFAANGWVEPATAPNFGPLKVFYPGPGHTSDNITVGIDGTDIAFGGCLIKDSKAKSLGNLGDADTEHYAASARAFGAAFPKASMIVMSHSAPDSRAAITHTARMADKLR

Oc1cc2c(c(Cl)c1O)CCNCC2c1ccccc1 (stereo not given)
7.26%: activity [27]
2.7%: activity change, negative = inhibition [25]
-10.3%: activity [26]
72.9%: activity [24]
inactive: outcome [2] | Potency [3] | outcome [4] | outcome [5] | Potency [6] | outcome [7] | outcome [8] | outcome [9] | Potency [10] | Potency [11] | Potency [12] | outcome [13] | outcome [14] | Potency [15] | outcome [16] | Potency [18] | outcome [19] | Potency [20] | outcome [21] | Potency [22] | Potency [23] | Potency [28] | Potency [29] | Potency [30]
active: Potency [1] 1.12 µM | Potency [17] 39.8 µM

— PubChem BioAssay (NCATS)
